Measured values as given in PubChem BioAssay AID1159580 (chemical genetic matrix, 2015).
Values joined by “and” are separate entries in the source; they are usually repeats but may differ in a detail not shown here. Equal values may be shown once. The whole screen tested about 5,500 compounds, of which about 2,000 (36%) were called active. About 18% were inconclusive and are not listed. No stated cut-off is given here; in the data, active means normalized growth mostly below about 0.91 (no sharp cut-off); inconclusive means no clear call, values can overlap the other calls; inactive means mostly above about 0.92. Some of the results follow.

Experiment: chemical genetic growth profiling, strain panel (AID 1159580);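 further: tested at 20 µM; growth read once vehicle control cultures reached saturation at 30 °C; 1 = growth at the plate median or of vehicle wells; lower values mean less growth of the strain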
Conditions: S. cerevisiae deletion strains, growth OD
[1] = locus YAL013W, strain DEP1, hits give low values
[2] = locus YMR307W, strain GAS1, hits give low values
[3] = locus YNL128W, strain TEP1, hits give low values

Measured: normalized growth

NO
inactive: [1] 0.994 | locus YAL040C, strain CLN3, hits give low values 0.946 | locus YCL061C, strain MRC1 (second series), hits give low values 1.01 | locus YDR363W, strain ESC2, hits give low values 0.997 | locus YER002W, strain NOP16, hits give low values 1.01 | locus YGR229C, strain SMI1, hits give low values 1.1 | locus YJR075W, strain HOC1, hits give low values 1.02 | locus YMR263W, strain SAP30, hits give low values 1.01 | [2] 1.02 | [3] 0.998 | locus YNL153C, strain GIM3, hits give low values 0.988 | locus YNL175C, strain NOP13, hits give low values 1.01 | locus YNL197C, strain WHI3, hits give low values 0.976 | locus YNL224C, strain SQS1, hits give low values 1 | locus YOR083W, strain WHI5 (second series), hits give low values 0.946 | locus YPL055C, strain LGE1, hits give low values 1.01 | locus YPL241C, strain CIN2, hits give low values 1

COC(=O)C[C@H]1C(C)(C)C(=O)[C@@H]2CC3C4=CC(=O)O[C@@H](c5ccoc5)[C@]4(C)CCC3[C@@]1(C)C2=O (stereo not given in full)
inactive: [1] 0.98 | locus YAL021C, strain ccr4, hits give low values 0.967 | locus YAL026C, strain drs2, hits give low values 0.969 | locus YAL030W, strain snc1, hits give low values 0.979 | locus YBL061C, strain skt5, hits give low values 0.985 | locus YBR009C, strain hhf1, hits give low values 0.985 | locus YBR021W, strain FUR4, hits give low values 0.998 | locus YBR023C, strain chs3, hits give low values 0.99 | locus YBR171W, strain sec66, hits give low values 0.995 | locus YBR229C, strain ROT2, hits give low values 0.944 | locus YBR231C, strain swc5, hits give low values 0.998 | locus YBR279W, strain paf1, hits give low values 0.996 | locus YCL011C, strain gbp2, hits give low values 0.988 | locus YCL016C, strain dcc1, hits give low values 0.989 | locus YCL029C, strain bik1, hits give low values 0.973 | locus YCL061C, strain MRC1, hits give low values 0.976 | locus YCL069W, strain vba3, hits give low values 0.99 | locus YCR088W, strain abp1, hits give low values 0.98 | locus YDL005C, strain med2, hits give low values 0.978 | locus YDL035C, strain GPR1, hits give low values 0.959 | locus YDL040C, strain nat1, hits give low values 0.99 | locus YDL074C, strain BRE1, hits give low values 0.954 | locus YDL101C, strain DUN1, hits give low values 0.987 | locus YDL185W, strain tfp1, hits give low values 0.954 | locus YDL192W, strain arf1, hits give low values 0.985 | locus YDR001C, strain nth1, hits give low values 0.975 | locus YDR069C, strain doa4, hits give low values 0.977 | locus YDR101C, strain arx1, hits give low values 0.985 | locus YDR137W, strain rgp1, hits give low values 0.947 | locus YDR159W, strain sac3, hits give low values 0.97 | locus YDR162C, strain NBP2, hits give low values 0.96 | locus YDR195W, strain ref2 0.972 | locus YDR297W, strain sur2, hits give low values 1.05 | locus YDR318W, strain mcm21, hits give low values 0.98 | locus YDR334W, strain swr1, hits give low values 0.972 | locus YDR335W, strain msn5, hits give low values 0.983 | locus YDR388W, hits give low values 0.988 | locus YDR392W, strain spt3, hits give low values 0.993 | locus YDR502C, strain sam2, hits give low values 0.995 | locus YEL003W, strain gim4, hits give low values 0.989 | locus YEL037C, strain rad23, hits give low values 0.985 | locus YEL061C, strain CIN8 (second series), hits give low values 0.982 | locus YEL061C, strain CIN8, hits give low values 0.978 | locus YER015W, strain faa2, hits give low values 0.999 | locus YER016W, strain bim1, hits give low values 0.985 | locus YER110C, hits give low values 0.964 | locus YER111C, strain swi4, hits give low values 0.978 | locus YER155C, strain BEM2 (second series), hits give low values 0.978 | locus YER155C, strain BEM2, hits give low values 0.995 | locus YER167W, strain BCK2, hits give low values 0.978 | locus YFR010W, strain ubp6, hits give low values 0.964 | locus YGL078C, strain dbp3, hits give low values 0.97 | locus YGL086W, strain mad1, hits give low values 0.975 | locus YGL167C, strain pmr1, hits give low values 0.977 | locus YGL173C, strain kem1, hits give low values 0.982 | locus YGL227W, strain vid30, hits give low values 0.99 | locus YGL240W, strain doc1, hits give low values 1 | locus YGL248W, strain PDE1, hits give low values 0.971 | locus YGL253W, strain hxk2, hits give low values 0.98 | locus YGR135W, strain pre9, hits give low values 1.04 | locus YGR252W, strain gcn5, hits give low values 1.04 | locus YHR013C, strain ard1, hits give low values 0.983 | locus YHR027C, strain rpn1, hits give low values 0.979 | locus YHR030C, strain SLT2, hits give low values 0.979 and 0.991 | locus YHR079C, strain IRE1 (second series), hits give low values 0.969 | locus YHR079C, strain IRE1, hits give low values 0.979 | locus YHR094C, strain hxt1, hits give low values 0.97 | locus YHR129C, strain ARP1, hits give low values 0.987 | locus YHR142W, strain chs7, hits give low values 0.983 | locus YHR200W, strain rpn10, hits give low values 0.981 | locus YIL066C, strain RNR3, hits give low values 0.952 | locus YIL073C, strain SPO22, hits give low values 0.957 | locus YIL125W, strain kgd1, hits give low values 0.982 | locus YIR030C, strain dcg1, hits give low values 0.985 | locus YJL092W, strain hpr5, hits give low values 0.981 | locus YJL095W, strain BCK1 (second series), hits give low values 0.983 | locus YJL095W, strain BCK1, hits give low values 1.01 and 0.983 | locus YJL115W, strain asf1, hits give low values 0.964 | locus YJL129C, strain trk1, hits give low values 0.965 | locus YJL134W, strain LCB3, hits give low values 0.97 | locus YJL154C, strain vps35, hits give low values 0.99 | locus YJL164C, strain tpk1, hits give low values 0.988 | locus YJL166W, strain qcr8, hits give low values 0.989 | locus YJL168C, strain set2, hits give low values 0.991 | locus YJL187C, strain SWE1 (second series), hits give low values 0.993 | locus YJL187C, strain SWE1, hits give low values 0.998 | locus YJR066W, strain TOR1, hits give low values 0.943 | locus YKL009W, strain mrt4, hits give low values 0.956 | locus YKL068W, hits give low values 0.979 | locus YKL085W, strain MDH1 (second series), hits give low values 0.986 | locus YKL085W, strain MDH1, hits give low values 0.986 | locus YKL160W, strain elf1, hits give low values 0.992 | locus YKL190W, strain CNB1, hits give low values 0.98 | locus YKR001C, strain vps1, hits give low values 0.979 | locus YKR026C, strain gcn3, hits give low values 0.984 | locus YKR091W, strain srl3, hits give low values 0.984 | locus YLL001W, strain dnm1, hits give low values 0.979 | locus YLL026W, hits give low values 0.982 | locus YLL041C, strain sdh2, hits give low values 0.978 | locus YLR027C, strain aat2, hits give low values 1 | locus YLR039C, strain RIC1, hits give low values 0.902 | locus YLR058C, strain SHM2, hits give low values 0.961 | locus YLR102C, strain apc9, hits give low values 0.979 | locus YLR113W, strain HOG1, hits give low values 1 | locus YLR221C, strain rsa3, hits give low values 0.992 | locus YLR258W, strain gsy2, hits give low values 0.981 | locus YLR262C, strain YPT6 (second series), hits give low values 0.982 | locus YLR262C, strain YPT6, hits give low values 0.916 | locus YLR268W, strain sec22, hits give low values 0.997 | locus YLR320W, strain mms22, hits give low values 0.982 | locus YLR330W, strain CHS5, hits give low values 0.983 | locus YLR342W, strain FKS1 (second series), hits give low values 1.02 | locus YLR342W, strain FKS1, hits give low values 0.99 | locus YLR357W, strain rsc2, hits give low values 0.977 | locus YLR370C, strain arc18, hits give low values 0.987 | locus YLR371W, strain rom2, hits give low values 0.981 | locus YLR384C, strain iki3, hits give low values 0.983 | locus YLR418C, strain cdc73, hits give low values 1 | locus YML016C, strain PPZ1, hits give low values 0.978 | locus YML032C, strain rad52, hits give low values 0.945 | locus YML120C, strain ndi1, hits give low values 0.992 | locus YML124C, strain tub3, hits give low values 0.994 | locus YMR058W, strain fet3, hits give low values 0.969 | locus YMR078C, strain ctf18, hits give low values 0.958 | locus YMR125W, strain sto1, hits give low values 0.973 | locus YMR129W, hits give low values 0.993 | locus YMR205C, strain PFK2, hits give low values 0.977 | locus YMR223W, strain ubp8, hits give low values 1 | locus YMR231W, strain pep5, hits give low values 0.968 | [2] 1.01 | locus YNL067W, strain RPL9B, hits give low values 1.01 | locus YNL071W, strain lat1, hits give low values 0.979 | [3] 0.945 | locus YNL183C, strain NPR1, hits give low values 0.972 | locus YNL209W, strain ssb2, hits give low values 0.989 | locus YNL233W, strain BNI4, hits give low values 1.02 | locus YNL248C, strain rpa49, hits give low values 0.967 | locus YNL250W, strain rad50, hits give low values 0.98 | locus YNL271C, strain bni1, hits give low values 0.976 | locus YNL298W, strain CLA4, hits give low values 0.962 | locus YNL307C, strain MCK1, hits give low values 0.978 | locus YNL322C, strain KRE1 (second series), hits give low values 0.995 | locus YNL322C, strain KRE1, hits give low values 0.981 | locus YNR049C, strain mso1, hits give low values 0.976 | locus YNR052C, strain pop2, hits give low values 0.989 | locus YOL006C, strain TOP1, hits give low values 0.934 | locus YOL012C, strain htz1 0.856 | locus YOL147C, strain pex11, hits give low values 0.969 | locus YOR001W, strain rrp6, hits give low values 0.962 | locus YOR061W, strain CKA2, hits give low values 0.964 | locus YOR069W, strain VPS5, hits give low values 0.988 | locus YOR070C, strain gyp1, hits give low values 0.982 | locus YOR080W, strain dia2, hits give low values 0.983 | locus YOR083W, strain WHI5, hits give low values 0.989 | locus YOR106W, strain vam3, hits give low values 0.99 | locus YOR136W, strain idh2, hits give low values 0.971 | locus YOR144C, strain elg1, hits give low values 0.996 | locus YOR184W, strain ser1, hits give low values 0.948 | locus YOR231W, strain MKK1, hits give low values 0.984 | locus YOR265W, strain rbl2, hits give low values 0.986 | locus YOR270C, strain vph1, hits give low values 0.925 | locus YOR290C, strain snf2, hits give low values 1 | locus YOR316C, strain cot1, hits give low values 0.982 | locus YPL051W, strain arl3, hits give low values 1.03 | locus YPL078C, strain atp4, hits give low values 0.985 | locus YPL106C, strain sse1, hits give low values 0.994 | locus YPL240C, strain hsp82, hits give low values 0.984 | locus YPL256C, strain CLN2, hits give low values 0.967 | locus YPR119W, strain clb2, hits give low values 0.99 | locus YPR141C, strain kar3, hits give low values 0.988 | locus YPR163C, strain tif3, hits give low values 0.985 | locus YPR167C, strain met16, hits give low values 0.982 | strain wtn01, hits give low values 0.967
